The results in this text go back to the OligoGym collection.
Note: reference of the scale not given here.

In one experiment the target is TGFB1I1. The experiment can be described thus: pooled miR-30 sensor sort-seq; sequence = guide strand. As to conditions: shRNA.
On to TCATCTGTGATGTTGAACTGAG, for which the sensor-assay potency score (higher = more potent) is -0.542.
The same measure, in the same setting: the figure for TCTTTTCTTATCTTCAGACTGG is -0.149; for TTTGTGGAGCTCACCACCGGTG it is -1.15; for TTGTGGAGCTCACCACCGGTGG it is -1.9.
The same measure, in the same setting: the figure for TTGTCTGTGTGCAATCCACTTT is 0.0751.
Regarding TGAGACATGATTTCATCTGTGA, the sensor-assay potency score (higher = more potent) worked out at 0.918.
In turn, TTTATTGCAGGAGCCACAGAGG returned a sensor-assay potency score (higher = more potent) of -1.1.
Sequence TAAGTTCCTGAAGCAACCGATC came in with a sensor-assay potency score (higher = more potent) of -1.43.
TTTTCTTATCTTCAGACTGGTC registered a sensor-assay potency score (higher = more potent) of -0.967.
Still for that read-out and setting: then TTCCTGAAGCAACCGATCTAGC, with -0.825.

The target of the next experiment is THNSL1. The description is as above. The settings on record: shRNA.
TTTGAGAATATCTATTGACGGT: the sensor-assay potency score (higher = more potent) was -0.0842.
For the sequence TTGAGAATATCTATTGACGGTG, the sensor-assay potency score (higher = more potent) was -0.169.
Same read-out and setting: then TATACTAGAAAAACATTTCTGT, with 0.647.
In turn, TTTGTCTCCAACAAGAGAGTGG had a sensor-assay potency score (higher = more potent) of -0.0448.
Turning to TATAATTGCAACTTGGTGGGAT, the sensor-assay potency score (higher = more potent) was determined as 0.997.
Regarding TATGACACAACAACCTAGTTTC, the sensor-assay potency score (higher = more potent) was -0.543.
Same read-out and setting: the figure for TATCTGTGCTCTTTCTACGTAG is -0.49; for TATAGGTGGAGTTAATAGCTGC it is -0.591.
Still for that read-out and setting: then TTGCTCATTACCAACATCCTGT, with 0.41; and TTCTTTAATCTTTAAAGCCTGC, with -0.791; and ATCTAGTAGAGGTACATCCAGG, with -1.3.
The same measure, in the same setting: then TATCCTTTGCTTATCATTCTTA, with 0.234.

The target of a further experiment is THOC7. The description is as above. As to conditions: shRNA.
In the case of TTTCCGTCTCAATTCCAGCTTA, the sensor-assay potency score (higher = more potent) was -0.243.
Same read-out and setting: the figure for TTTTCGTATTCGTTTTGCTTGA is -0.919; for TTTAATGAAACTCTTCACTAGC it is 0.0596; for TTCCTGAGCTTCTTCTACCTCT it is -0.111.
The sequence TATGCTACATTCTATTTCCTTG yielded a sensor-assay potency score (higher = more potent) of -0.777.
For TAATTCTCCGATCATCTCCAGC, the sensor-assay potency score (higher = more potent) is -0.503.
Regarding TAAGAAGAACATGAAACTGTTT, the sensor-assay potency score (higher = more potent) was -0.283.
Sequence TTTGCTTGAAGAATTTGCTTTT returned a sensor-assay potency score (higher = more potent) of -0.209.
As for TTTTGCTTGAAGAATTTGCTTT, the sensor-assay potency score (higher = more potent) is -0.308.
On to TTCGTATTCGTTTTGCTTGAAG, for which the sensor-assay potency score (higher = more potent) was -0.51.
Same read-out and setting: the figure for TAATGTGTGAAAGATGCTCTAA is 0.0139.

The next experiment has as its target TIMM44. The description is as above. The settings on record: shRNA.
TTCTTGTTTGACATTATCTAGC: the sensor-assay potency score (higher = more potent) was -0.514.
On the same count and under the same terms, the figure for TTTACTGACTTCGTGAAGGCTC is 0.133; for TAGCTTCATAGCACCAGTCTTT it is -0.701.
On the same count and under the same terms, the figure for ATCTTCATCTCGAAGAACCGGT is -0.094; for TGACATTATCTAGCAAGCCGGA it is -1.13.
The same measure, in the same setting: then ATCACTTTTACTGACTTCGTGA, with 0.235.
In the case of TTGTTTGACATTATCTAGCAAG, the sensor-assay potency score (higher = more potent) was -0.93.
